A selection: hits, their analogues and other compounds. The true share with any hit is near 5.4%.
FMDV antiviral: antivirals against foot and mouth disease virus. 410,000 tested, 1.2% active. AID 1159524. Potency, µM (titrated, usually from 57.9 µM), for inactives: at the top dose activity change, negative = inhibition, hits mostly inhibitors. FMDV antiviral cell-based qHTS; calls by dose curve; tested in HEK293T cells; further: read-out not given here; nearly all actives have a fitted effect of over 45% in size
MARV entry inh: blocks Marburg virus binding to or entry into cells; Potency, µM (series often up to 37.8 µM), for inactives: at the highest dose activity change, negative = inhibition, actives largely listed as inhibitors; AID 540276; Marburg virus pseudotyped entry inhibition, cell reporter; 300,000 tested, 1.8% active; calls by dose curve; tested in HEK293 cells
LASV entry inh: blocks Lassa virus binding to or entry into cells. Lassa virus pseudotype entry inhibition, cell reporter. 300,000 tested, 1.2% active. AID 540256. Potency, µM (doses to about 37.9 µM), without a hit: top-dose activity change, negative = inhibition, most hits filed as inhibitors; calls by dose curve; tested in HEK293 cells; further: nearly all actives have a fitted effect of over 50% in size
Vaccinia Venus: inhibitors of vaccinia virus (Venus reporter); Vaccinia virus Venus reporter expression, fluorescence; Potency, µM (top dose mostly 36.5 µM), without a hit: at the highest dose activity change, negative = inhibition, actives largely listed as inhibitors; 330,000 tested, 0.46% active; AID 720580; calls by dose curve; tested in A549 cells; further: nearly all actives have a fitted effect of over 30% in size
Sm TGR block: S. mansoni TGR enzyme inhibition. Q962Y6. purified TGR, DTNB reduction, TNB absorbance 405 nm. Potency, µM (doses to about 114 µM), for inactives: top-dose activity change, negative = inhibition, actives largely listed as inhibitors. 360,000 tested, 3% active; active means well fitted inhibition curve with a large enough effect; inconclusive means small, poorly fitted or top-dose-only effect; inactive means no such curve, though single readings can be large or run the other way; further: nearly all actives have a fitted effect of over 60% in size
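Kinetic colorimetric format: TGR-catalysed, NADPH-driven DTNB reduction monitored via TNB absorbance. Enzyme dispensed at 20 nM; compound exposure 15 min at room temperature before reaction start.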
VACV mCherry inh: inhibitors of vaccinia virus infection (mCherry reporter signal); 310,000 tested, 0.63% active; Potency, µM (titrated, usually from 36.5 µM), inactives show top-dose activity change, negative = inhibition, most hits filed as inhibitors; AID 720579; Vaccinia virus mCherry reporter infection, fluorescence; calls by dose curve; tested in A549 cells; further: nearly all actives have a fitted effect of over 35% in size
* = called active by the depositor; i = inactive; ? = inconclusive; . = no result shown; [ ] = dose if it differs, or a comment. On the % scale 0 is the no-effect control and ±100 the full control effect; potency means the concentration at half of the fitted maximal effect.

SMILES | FMDV antiviral | MARV entry inh | LASV entry inh | Vaccinia Venus | Sm TGR block | VACV mCherry inh
COc1cc2nc(N3CCCN(C)CC3)nc(NC3CCCCC3)c2cc1OC | . | . | . | ? | . | -19.2%
CN1C(=O)CSc2ccc(NC(=O)N3CCN(c4ccccn4)CC3)cc21 | ? | ? | -7.0% | -11.8% | -14.9% | -0.8%
Cc1nc2cc(NC(=O)[C@@H]3C[C@@H](Sc4ccccn4)CN3C3CCCCCC3)ccc2s1 | 12.1% | . | . | -18.0% | . | i
CC(=O)CCc1oc2ccccc2c1-c1ccccc1 | -28.4% | ? | 11.2% | -6.1% | -25.8% | -17.4%
COc1ccc(N2C(=O)CC(Sc3ncn[nH]3)C2=O)c(OC)c1 (stereo unspecified) | 4.6% | 20.2% | 1.6% | -11.8% | 0.282µM* | -14.9%
CC(C)c1nnc(NC(=O)c2nc(S(=O)(=O)Cc3ccccc3)ncc2Cl)s1 | 4.47µM* | ? | ? | ? | 39.8µM* | ?
COc1ccc(/C=N/Nc2cc(N3CCCC3)nc(N3CCCC3)n2)cc1 | ? | ? | 3.16µM* | ? | 0.3% | ?
C=CC[C@H](CC(=O)N(CCO)Cc1ccccc1)C(=O)N[C@H](COC(=O)[C@@H](CC=C)Cc1ccc(F)cc1)C(C)(C)C | ? | . | . | ? | . | -5.3%
COC(=O)c1ccc(OC(=O)c2ccncc2)cc1O | -17.3% | . | . | . | 44.7µM* | .
COC1=CC2C(=O)C([C@@H]3c4ccccc4C[C@]23C)C1(O)c1cccc(OC)c1 (stereo partly specified) | . | 4.4%[14.2 µM] | . | . | . | .
O=C(Nc1ccc2c(c1)OCO2)c1noc2c1CCCC2 | -10.9% | 7.08µM* | ? | -13.9% | -4.0% | -21.7%
Cc1cc(SCC(=O)N/N=C/c2ccc(O)c(O)c2O)c(C)cc1Br | -29.7% | 1.2% | ? | ? | 35.5µM* | 12.6µM*
COc1ccc(Cl)cc1NC(=O)Cc1coc2c(C)c(C)ccc12 | -29.9% | ? | 4.4%[46.1 µM] | -4.9% | 2.9% | -7.7%
CN(C(=O)CSc1nc2ccccc2n1CC(=O)N(C)C1CCCCC1)c1ccc(F)cc1 | -8.7% | . | 2.8%[46.1 µM] | -5.2% | -5.7% | -1.4%
Cc1nc(CCNC(=O)CC2C(=O)NCCN2Cc2ccoc2)nc2c1CCCC2 (stereo unspecified) | -15.0% | . | . | . | 28.2µM* | .
CN(C)S(=O)(=O)c1cccc(NC(=O)C(c2ccccc2)c2ccccc2)c1 | 5.4% | ? | . | -0.4% | 10.7% | -10.2%
O=C(COc1ccccc1-c1ccccc1)N/N=C/c1ccc2ccccc2c1 | -11.9% | ? | 1.78µM* | ? | 0.9% | -29.4%
Cc1ccc(C(C)C)c(OCC(O)CN(C)Cc2ccccc2)c1 (stereo unspecified) | ? | ? | ? | ? | -2.1% | -26.4%
CCCc1nc(NCc2ccccn2)c2nnn(Cc3ccccc3F)c2n1 | 25.1µM* | 3.0% | 2.1% | -23.1% | -0.4% | -9.0%
N#Cc1c(NCCCO)nc(-c2ccco2)c2c1CCCC2 | -22.7% | -9.6%[46.1 µM] | -14.0% | -24.5% | 6.31µM* | .
NC(=O)c1ccccc1NC(=O)CN1CCN(Cc2ccc(Cl)cc2Cl)CC1 | 17.8µM* | ? | -26.3% | -20.1% | -14.4% | -5.1%
CC(C)=NNc1nc2sc3c(c2c(=O)[nH]1)CC(C)(C)OC3 | 22.3% | -4.5% | 7.08µM* | -15.3% | -6.1% | -14.9%
COc1ccccc1N1C(=O)N(C(C)=O)C2C1Nc1ccccc1N2C (stereo unspecified) | . | 11.6µM* | ? | 9.1% | ? | ?

Screening data as filed in PubChem BioAssay.
